# In PubChem BioAssay (NCI):
# Compounds without any hit were thinned out: in the full panel of roughly 79,000, 15% have a hit. Values without a mark were called inactive. Calls of active or inactive are those of the source. Cut-off read from the data, not from the text of the source: active = growth inhibition above about 70%; inactive = the rest.
# Columns and labels:
# [1] = NCI Yeast Anticancer Drug Screen. Data for the wt1 strain (AID 149);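 note: 0% = growth of vehicle-treated wt1 cultures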; details: S. cerevisiae wt1 strain (SPY 50644) growth inhibition, stronger effect = higher value
# Procedure, shortened: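 Measured: growth of wt1 yeast under compound versus vehicle treatment, reported as inhibition.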
# [2] = NCI Yeast Anticancer Drug Screen. Data for the rad50EPP+ strain (AID 151);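 note: 0% = growth of vehicle-treated control cultures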; details: S. cerevisiae rad50 mutant strain, stronger effect = higher value
# Procedure, shortened: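 Exposing the rad50EPP+ strain to each compound, growth was compared with vehicle-only cultures to give inhibition.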
# [3] = NCI Yeast Anticancer Drug Screen. Data for the mgt1 strain (AID 153); details: S. cerevisiae mgt1 mutant growth inhibition, stronger effect = higher value
# Procedure, shortened: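 Genetically defined yeast (mgt1) treated with compound; inhibition of growth expressed against vehicle-treated controls.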
# [4] = NCI Yeast Anticancer Drug Screen. Data for the rad50 strain (AID 155);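 note: 0% = growth of vehicle-only cultures of the same strain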; details: S. cerevisiae rad50 strain growth inhibition, stronger effect = higher value
# Procedure, shortened: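 Growth of the mutant yeast was measured after compound exposure and referenced to vehicle-treated cultures.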
# [5] = NCI Yeast Anticancer Drug Screen. Data for the mec2-1 strain (AID 157); details: S. cerevisiae mec2-1 strain, stronger effect = higher value
# Procedure, shortened: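 Readout is yeast growth inhibition, normalised to vehicle-treated controls, in the mec2-1 strain exposed to compound.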
# [6] = NCI Yeast Anticancer Drug Screen. Data for the sgs1 mgt1 strain (AID 161);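 note: 0% = growth of cultures given vehicle only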; details: S. cerevisiae sgs1 mgt1 strain, stronger effect = higher value
# Procedure, shortened: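 Compounds are added to genetically altered yeast, and growth is compared with cultures given vehicle alone to give percent inhibition.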
# [7] = NCI Yeast Anticancer Drug Screen. Data for the CLN2oe strain (AID 163);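 note: 0% = growth of vehicle-only control cultures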; details: S. cerevisiae CLN2oe strain, stronger effect = higher value
# Procedure, shortened: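 Values reflect how much compound exposure reduced yeast growth, referenced to vehicle-exposed cells. Assay organism is a strain with a defined genetic change affecting cell-cycle control.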
# [8] = NCI Yeast Anticancer Drug Screen. Data for the cln2 rad14 strain (AID 165);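 note: 0% = growth equal to vehicle treated cultures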; details: S. cerevisiae cln2 rad14 strain, stronger effect = higher value
# Procedure, shortened: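 Relative to vehicle controls, growth inhibition of compound-treated cln2 rad14 yeast was recorded.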
# [9] = NCI Yeast Anticancer Drug Screen. Data for the bub3 strain (AID 167); details: S. cerevisiae bub3 mutant strain, stronger effect = higher value
# Procedure, shortened: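 Whole-cell yeast assay. The mutant strain was incubated with compounds, and growth inhibition was determined by comparison with vehicle-treated cells.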
# [10] = NCI Yeast Anticancer Drug Screen. Data for the wt2 strain (AID 169);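 note: 0% = growth of vehicle-treated yeast cultures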; details: S. cerevisiae wt2 strain growth inhibition, stronger effect = higher value
# Procedure, shortened: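 Values express reduction in yeast growth under compound treatment, referenced to vehicle-treated cells.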
# [11] = NCI Yeast Anticancer Drug Screen. Data for the mlh1 strain (AID 171);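 note: 0% = growth of vehicle-treated control cultures of the same strain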; details: S. cerevisiae mlh1 strain growth inhibition, stronger effect = higher value
# Procedure, shortened: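 Steps: expose the defined-mutant yeast strain to compound; expose a parallel culture to vehicle; measure growth; express compound effect as inhibition relative to the vehicle culture.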
# [12] = NCI Yeast Anticancer Drug Screen. Data for the sgs1 strain (AID 173);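 note: 0% = growth of vehicle-only control cultures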; details: S. cerevisiae sgs1 mutant, stronger effect = higher value
# Procedure, shortened: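 Treat defined-mutant yeast with compound; measure growth; calculate inhibition relative to vehicle-treated cells.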
# [13] = NCI Yeast Anticancer Drug Screen. Data for the mlh1 rad18 strain (AID 175); details: S. cerevisiae mlh1 rad18 strain growth inhibition, stronger effect = higher value
# Procedure, shortened: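 Test agents were incubated with a yeast strain of defined genotype (DNA damage repair defect). Inhibition of growth was derived by comparison with vehicle-exposed cultures.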
# [14] = NCI Yeast Anticancer Drug Screen. Data for the rad18 strain (AID 177); details: S. cerevisiae rad18 mutant growth inhibition, stronger effect = higher value
# Procedure, shortened: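 A genetically defined yeast mutant impaired in DNA damage repair was treated with test compounds, then its growth was measured against cultures receiving vehicle alone.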
# [15] = at 5.0 µM (retest, dose inferred, filed as 0.5)
# [16] = at 50.0 µM (retest, dose inferred, filed as 5.0)
structure (smiles),measurement,setting,value
CCN(CC)CC[n+]1ccc2c(C)c3[nH]c4ccc(O)cc4c3c(C)c2c1,growth inhibition,[1]; at 1.2 µM,0%
same,growth inhibition,[1]; at 3.7 µM,-1%
same,growth inhibition,[1]; at 11.0 µM,3%
same,growth inhibition,[1]; at 33.0 µM,4%
same,growth inhibition,[1]; at 100.0 µM,8%
same,growth inhibition,[2]; at 1.2 µM,4%
same,growth inhibition,[2]; at 3.7 µM,16%
same,growth inhibition,[2]; at 11.0 µM,46%
same,growth inhibition,[2]; at 33.0 µM,88% (active)
same,growth inhibition,[2]; at 100.0 µM,91% (active)
same,growth inhibition,[3]; at 1.2 µM,0%
same,growth inhibition,[3]; at 3.7 µM,-1%
same,growth inhibition,[3]; at 11.0 µM,0%
same,growth inhibition,[3]; at 33.0 µM,3%
same,growth inhibition,[3]; at 100.0 µM,8%
same,growth inhibition,[4]; at 1.2 µM,13%
same,growth inhibition,[4]; at 3.7 µM,42%
same,growth inhibition,[4]; [15],36%
same,growth inhibition,[4]; at 11.0 µM,72% (active)
same,growth inhibition,[4]; at 33.0 µM,89% (active)
same,growth inhibition,[4]; [16],87% (active)
same,growth inhibition,[4]; at 50.0 µM,95% (active)
same,growth inhibition,[4]; at 100.0 µM,93% (active)
same,growth inhibition,[5]; at 1.2 µM,-2%
same,growth inhibition,[5]; at 3.7 µM,-13%
same,growth inhibition,[5]; [15],9%
same,growth inhibition,[5]; at 11.0 µM,9%
same,growth inhibition,[5]; at 33.0 µM,8%
same,growth inhibition,[5]; [16],4%
same,growth inhibition,[5]; at 50.0 µM,-11.9%
same,growth inhibition,[5]; at 100.0 µM,43%
same,growth inhibition,[6]; [15],4%
same,growth inhibition,[6]; [16],13%
same,growth inhibition,[6]; at 50.0 µM,1.5%
same,growth inhibition,[7]; at 1.2 µM,-8%
same,growth inhibition,[7]; at 3.7 µM,-4%
same,growth inhibition,[7]; at 11.0 µM,-8%
same,growth inhibition,[7]; at 33.0 µM,-8%
same,growth inhibition,[7]; at 100.0 µM,16%
same,growth inhibition,[8]; [15],-2%
same,growth inhibition,[8]; [16],18%
same,growth inhibition,[8]; at 50.0 µM,-21.6%
same,growth inhibition,[9]; at 1.2 µM,-10%
same,growth inhibition,[9]; at 3.7 µM,3%
same,growth inhibition,[9]; [15],8%
same,growth inhibition,[9]; at 11.0 µM,-5%
same,growth inhibition,[9]; at 33.0 µM,-7%
same,growth inhibition,[9]; [16],6%
same,growth inhibition,[9]; at 50.0 µM,-14.8%
same,growth inhibition,[9]; at 100.0 µM,2%
same,growth inhibition,[10]; at 1.2 µM,0%
same,growth inhibition,[10]; at 3.7 µM,0%
same,growth inhibition,[10]; at 11.0 µM,-1%
same,growth inhibition,[10]; at 33.0 µM,2%
same,growth inhibition,[10]; at 100.0 µM,26%
same,growth inhibition,[11]; at 1.2 µM,-4%
same,growth inhibition,[11]; at 3.7 µM,3%
same,growth inhibition,[11]; at 11.0 µM,1%
same,growth inhibition,[11]; at 33.0 µM,9%
same,growth inhibition,[11]; at 100.0 µM,68%
same,growth inhibition,[12]; at 1.2 µM,-2%
same,growth inhibition,[12]; at 3.7 µM,-1%
same,growth inhibition,[12]; at 11.0 µM,6%
same,growth inhibition,[12]; at 33.0 µM,9%
same,growth inhibition,[12]; at 100.0 µM,31%
same,growth inhibition,[13]; [15],7%
same,growth inhibition,[13]; [16],19%
same,growth inhibition,[13]; at 50.0 µM,27.8%
same,growth inhibition,[14]; at 1.2 µM,-2%
same,growth inhibition,[14]; at 3.7 µM,-2%
same,growth inhibition,[14]; at 11.0 µM,3%
same,growth inhibition,[14]; at 33.0 µM,12%
same,growth inhibition,[14]; at 100.0 µM,58%
